Bioassay records deposited in PubChem BioAssay by National Center for Advancing Translational Sciences (NCATS).
A selection: hits, their analogues and other compounds. The true share with any hit is near 5.8%.
SW480 rerep: induces DNA re-replication in SW480 colon adenocarcinoma cells; SW480 DNA re-replication, Hoechst DNA content imaging, 48 h; Potency, µM (titrated, usually from 46.1 µM), without a hit: at the highest dose re-replication activation, hits mostly activators; 1.8% of 340,000 active; AID 624297; further: % of control where 0% means no effect; nearly all actives have a fitted effect of over 55% in size
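Compounds, transferred as 23 nL by pin tool, were incubated with cells for 48 hr; DNA content per nucleus was then quantified by Hoechst staining and fluorescence plate imaging.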
KB-V1 cytotox: KB-V1 MDR subline cytotoxicity | KB-V1 MDR cells viability, CellTiter-Glo, 72 h | Potency, µM (highest dose often 46.1 µM), usual class: cytotoxic | 3.4% of 400,000 active | AID 1347076; further: on the % scale 0 is the no-effect control and ±100 the full control effect; nearly all actives have a fitted effect of over 60% in size
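qHTS viability screen in drug-selected KB-V1 MDR cells: 72 h compound treatment at 37 degrees C, ATP luminescence end point.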
PINK1 expr mod: modulators of PINK1 expression; PINK1 immunofluorescence, high-content cytometry, 24 h; 0.2% of 410,000 active; Potency, µM (doses to about 76.6 µM), without a hit: at the highest dose activation (PINK1 increase), hits mostly activators; active means well fitted activation curve with a large enough effect; inconclusive means small, poorly fitted or top-dose-only effect; cell line not stated here; further: % of control where 0% means no effect; nearly all actives have a fitted effect of over 65% in size
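Readout is PINK1 immunofluorescence, quantified alongside mitochondrial, cell and nuclear markers by laser-scanning microplate cytometry. Cells from a stable line were exposed to compound titrations (5 concentrations) for 24 hours, with CCCP controls.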
12-LOX inh: blocks human arachidonate 12S-lipoxygenase. P18054. purified 12hLO, xylenol orange hydroperoxide absorbance. Potency, µM (top dose mostly 108 µM), for inactives: top-dose activity change, negative = inhibition, hits mostly inhibitors. 1.1% of 580,000 active. AID 1671190; further: on the % scale 0 is the no-effect control and ±100 the full control effect
Target sequence (P18054 whole entry, looked up): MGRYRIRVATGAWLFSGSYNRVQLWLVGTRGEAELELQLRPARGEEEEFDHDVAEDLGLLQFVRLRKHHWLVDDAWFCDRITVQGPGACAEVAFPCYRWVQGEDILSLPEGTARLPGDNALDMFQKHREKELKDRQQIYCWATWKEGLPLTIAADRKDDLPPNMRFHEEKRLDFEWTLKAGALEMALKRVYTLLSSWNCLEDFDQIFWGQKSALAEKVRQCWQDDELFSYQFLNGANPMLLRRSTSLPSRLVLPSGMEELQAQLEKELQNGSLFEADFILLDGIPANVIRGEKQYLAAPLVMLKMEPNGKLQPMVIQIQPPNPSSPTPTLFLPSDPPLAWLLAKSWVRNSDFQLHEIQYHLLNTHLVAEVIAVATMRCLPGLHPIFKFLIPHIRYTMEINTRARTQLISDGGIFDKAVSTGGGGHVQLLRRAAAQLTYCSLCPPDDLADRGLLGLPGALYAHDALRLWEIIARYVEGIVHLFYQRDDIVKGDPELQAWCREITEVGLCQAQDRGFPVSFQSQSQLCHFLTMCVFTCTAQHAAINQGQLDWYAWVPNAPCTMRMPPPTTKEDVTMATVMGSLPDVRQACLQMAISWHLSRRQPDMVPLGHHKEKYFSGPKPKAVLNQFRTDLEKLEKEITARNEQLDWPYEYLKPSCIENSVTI
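Hydroperoxide product was detected by ferrous iron/xylenol orange as the 573 to 405 nm absorbance ratio. Arachidonic acid at 40 uM (final) was turned over for 30 min at room temperature by 150 nM human 12hLO, pH 7.0 Hepes buffer, after 15 min compound preincubation.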
MCF10A rereplic: inducers of DNA re-replication in MCF 10A breast cells. MCF 10A DNA re-replication, Hoechst nuclear intensity, 48 h. Potency, µM (titrated, usually from 46.1 µM), inactives show at the top dose activity, positive = re-replication, usual class: activators. 2.9% of 350,000 active. AID 624296; further: % of control where 0% means no effect; nearly all actives have a fitted effect of over 50% in size
KB-3-1 tox: kills parental KB-3-1 adenocarcinoma cells; KB-3-1 viability, CellTiter-Glo ATP luminescence, 72 h; Potency, µM (series often up to 46.1 µM), hits mostly cytotoxic; 1.4% of 400,000 active; further: on the % scale 0 is the no-effect control and ±100 the full control effect; nearly all actives have a fitted effect of over 60% in size
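KB-3-1 parental drug-naive adenocarcinoma cells in DMEM/10% FBS, incubated 72 h at 37 C with pin-transferred compounds across a concentration series. Viability by CellTiter-Glo luminescence; concentration-response curves fitted after normalization.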
Numbers without * were called inactive; i = inactive; ? = inconclusive; nt = no result given; [ ] = dose if it differs, or a comment. Unless noted, the call rests on the fitted dose curve; in most records, active means well fitted curve in the direction sought with a large enough effect; inconclusive means small, poorly fitted or top-dose-only effect, or another doubt; inactive means no such curve, though single readings can be large; an effect the other way counts as inactive or inconclusive. Potency means the concentration at half of the fitted maximal effect.

SMILES | SW480 rerep | KB-V1 cytotox | PINK1 expr mod | 12-LOX inh | MCF10A rereplic | KB-3-1 tox
CNC(=O)c1ccc(NS(=O)(=O)c2cc(C(C)(C)C)ccc2C)cc1 | nt | nt | nt | 10.0% | nt | nt
COc1ccccc1NS(=O)(=O)c1cc(NC(=O)COc2ccccc2F)ccc1N1CCOCC1 | -0.3% | 4.61µM* | -1.9% | ? | 0.0% | i
O=C(Nc1ccc(Cl)c([N+](=O)[O-])c1)c1ccc2c(c1)OCCO2 | 11.8% | 13µM* | -0.5% | -2.5% | 10.1% | i
COc1cc(SC)ccc1C(=O)NCc1ccc(C)cc1 | -2.4% | i | 10.5%[38.3 µM] | 12.0% | -10.1% | i
CCOc1cc(S(=O)(=O)N2CCN(S(=O)(=O)CC)CC2)c(OCC)cc1-n1cnnn1 | -30.4% | i | 1.8% | 16.8% | 16.8% | i
CCOc1ccc(-c2cc(OC(=O)c3ccc(OC)cc3)c3c(C)oc(C)c3c(=O)c2)cc1 | nt | ? | -4.5% | 4.7% | nt | i
COc1cccc(NC(=O)CN(C)C(=O)Cc2ccc3c(c2)CCC3)c1 | -4.3% | 14.6µM* | -0.7% | -1.4% | 1.8% | i
O=C1C=C(Nc2cccc3cccnc23)c2ccccc2C1=O | 7.31µM* | 5.8µM* | 0.0% | ? | 3.66µM* | 5.8µM*
COc1cccc(CNC(=O)COC(=O)c2cc([N+](=O)[O-])ccc2N2CCCC2)c1 | -8.6% | 7.31µM* | -1.0% | 86.4% | 1.7% | i
C(=NNc1nnn(Cc2ccccc2)n1)c1ccccc1 | nt | 16.4µM* | 6.6% | 0.3% | nt | ?
COc1cccc(NC(=O)c2ccc(-c3nnc4ccc(NC(=O)C5CCC5)cn34)cc2)c1 | nt | nt | nt | 8.4% | nt | nt
O=C(CCC1CCCC1)NCCNC(=O)CCC1CCCC1 | nt | nt | nt | -25.8% | nt | nt
Fc1ccc(-c2nc3c(Cl)cc(C(F)(F)F)cn3c2Cc2cccc(Cl)c2)cc1 | nt | i | 2.0% | ? | nt | 23.1µM*
CC1CCN(c2nnc(-n3cccc3CN3CCN(C4CCCCC4)CC3)s2)CC1 | nt | nt | nt | 41.4% | nt | nt
NC(Cc1ccc(C(F)(F)F)cc1)c1csc(Nc2ccc(C(=O)c3ccccc3)cc2)n1 (stereo unspecified) | nt | 23.1µM* | -0.1% | ? | nt | ?
Cc1ccc(NC(=O)C2=C(c3ccccc3)NC(=S)NC2c2ccc(C(C)(C)C)cc2)cc1 (stereo unspecified) | nt | nt | nt | 14.1µM* | nt | nt
COc1cccc(S(=O)(=O)Nc2ccc(C(=O)Nc3ccncc3)cc2)c1 | 1.1% | 20.6µM* | 1.2% | -4.9% | ? | ?
Clc1cccc(-c2csc(NC3CC3)n2)c1 | nt | nt | nt | -26.4% | nt | nt
CCCOc1cccc(C(=O)Nc2cc(-c3nc4ncccc4o3)ccc2OC)c1 | nt | nt | nt | 21.8% | nt | nt
CN(C(=O)CSc1nc2ccc(NC(=O)c3ccccc3F)cc2s1)c1ccccc1 | nt | i | 10.8% | 0.0% | nt | ?
COc1ccc(C2=NN(C(=O)c3ccco3)C(c3cc4ccccc4nc3Cl)C2)cc1 (stereo unspecified) | -1.6% | i | 3.8% | nt | -1.6% | i
O=C(Nc1nnc(-c2cccs2)s1)C1CC1 | 1.0% | i | 7.9% | 0.7% | 0.2% | ?
COc1ccc(-c2c(C)oc3cc(OC(=O)c4ccccc4)ccc3c2=O)cc1OC | nt | nt | nt | -6.8% | nt | nt
CCOc1ccc(S(=O)(=O)n2ccnc2CC)cc1C | nt | nt | nt | -25.2% | nt | nt
COc1ccccc1-c1c(C)oc2cc(O)ccc2c1=O | nt | nt | nt | 41.0% | nt | nt
SMILES | SW480 rerep | KB-V1 cytotox | PINK1 expr mod | 12-LOX inh | MCF10A rereplic | KB-3-1 tox
COc1cccc(-c2cc(C(F)(F)F)nc(N3CCN(Cc4ccccc4)CC3)n2)c1 | nt | nt | nt | 2.7% | nt | nt
COC(=O)C1OC(OC2CC[C@]3(C)C(CC[C@@]4(C)[C@@H]3CC=C3[C@@H]5CC(C)(C)CC[C@]5(C(=O)OC5OC(CO)C(O)C(O)C5O)CC[C@]34C)C2(C)C)C(O)C(O)C1O[C@H]1OCC(O)C(O)C1O (stereo partly specified) | -3.5% | i | 6.5% | nt | ? | i
O=C(c1cc(-c2cccc(O)c2)on1)N1CCN(C(c2ccccc2)c2ccccc2)CC1 | 18.0% | ? | -0.9% | 14.6%[57.4 µM] | 6.51µM* | 18.4µM*
Cc1nc(SCc2nc3ccccc3[nH]2)c2oc3ccccc3c2n1 | 0.2% | i | -0.5% | 0.0% | ? | i
CC(C)CCSCC(=O)NCc1cccc(CN2CCCC2)c1 | nt | nt | nt | -21.5% | nt | nt
CCCc1n[nH]c2c1/C(=N\OCC)CC(C)(C)C2 | -8.8% | i | 9.5% | 39.8µM* | -2.6% | i
N#C/C(=C\c1ccco1)C(=O)NC1CCCC1 | nt | nt | nt | 39.8µM* | nt | nt
O=C(Nc1c(C(=O)c2ccccc2)oc2ccccc12)c1ccc(F)cc1 | nt | i | 7.5% | -27.5% | nt | i
CCN(CC)C(=O)[C@H]1C[C@H](CC(=O)NCc2ccc(OC)c(OC)c2)C(=O)N2CCc3c([nH]c4ccc(Cl)cc34)[C@]12C | -4.5% | i | 1.6% | -2.3% | -7.8% | i
COc1ccccc1-c1cc2nc(-c3ccccc3)cc(N3CCN(C(=O)c4ccco4)CC3)n2n1 | nt | ? | -0.5% | ? | nt | 16.4µM*
N#C/C(=C\c1ccc([N+](=O)[O-])o1)C(=O)NC1CCCCC1 | nt | nt | nt | 15.8µM* | nt | nt
CCCCCCCCCn1ccc(=N)cc1 | 2.1% | 16.4µM* | ? | 79.5% | 23.9% | 0.517µM*
Cc1ccc(NC(=S)NCc2ccc(F)cc2)cc1 | 11.5% | i | 0.7% | 9.6% | 0.0% | i
O=C(COc1ccc(/C=N/NC(=O)c2cc3ccccc3o2)cc1Br)Nc1ccccc1 | ? | ? | -2.9% | ? | ? | 13µM*
CCOc1ccc(-n2c(SC)nc3c(c2=O)SCC3)cc1 | -12.0% | i | -3.9% | ? | 0.2% | i
COc1ccc2[nH]cc(C(C(=O)O)N3CCN(CC(=O)N(C)C)CC3)c2c1 (stereo unspecified) | nt | nt | nt | 15.3% | nt | nt
Cn1c(CSCc2ccc(F)cc2)nnc1SCC(=O)N1CCN(c2ccccc2)CC1 | -4.8% | 16.4µM* | 2.8% | -2.4% | 2.6% | ?
Cc1c(C(=O)NCCS(=O)(=O)N2CCN(c3ccccc3F)CC2)cccc1[N+](=O)[O-] | ? | ? | 8.1% | 4.9% | ? | 23.1µM*
N/C(Cc1ccc([N+](=O)[O-])cc1)=N\OC(=O)c1cccc(Br)c1 | 11.6µM* | i | 0.4% | -3.7% | ? | i
